From PubChem BioAssay AID1159580 (chemical genetic matrix, 2015)
The campaign covered roughly 5,500 compounds. About 2,000 (36%) were called active. Inconclusive results (about 18%) are left out. Cut-off read from the data, not from the text of the source: active = normalized growth mostly below about 0.91 (no sharp cut-off); inconclusive = no clear call, values can overlap the other calls; inactive = mostly above about 0.92. The list shows a part of the results.

Assay: chemical genetic growth profiling, strain panel (AID 1159580);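 note: tested at 20 µM; growth read once vehicle control cultures reached saturation at 30 °C; 1 = growth at the plate median or of vehicle wells; lower values mean less growth of the strain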
Settings: S. cerevisiae deletion strains, growth OD

Measured: normalized growth

CC(CC(C(N)=O)(c1ccccc1)c1ccccc1)N(C)C (stereo not given)
inactive: locus YAL021C, strain ccr4, active compounds read low 0.952 | locus YAL026C, strain drs2, active compounds read low 0.977 | locus YAL030W, strain snc1, active compounds read low 0.996 | locus YBL061C, strain skt5, active compounds read low 0.983 | locus YBR009C, strain hhf1, active compounds read low 0.988 | locus YBR023C, strain chs3, active compounds read low 0.949 | locus YBR171W, strain sec66, active compounds read low 0.967 | locus YBR231C, strain swc5, active compounds read low 0.994 | locus YBR279W, strain paf1, active compounds read low 0.995 | locus YCL011C, strain gbp2, active compounds read low 0.963 | locus YCL016C, strain dcc1, active compounds read low 0.989 | locus YCL061C, strain MRC1, active compounds read low 0.981 | locus YCL069W, strain vba3, active compounds read low 0.976 | locus YCR088W, strain abp1, active compounds read low 0.973 | locus YDL005C, strain med2, active compounds read low 0.989 | locus YDL040C, strain nat1, active compounds read low 0.996 | locus YDR001C, strain nth1, active compounds read low 0.974 | locus YDR069C, strain doa4, active compounds read low 0.973 | locus YDR137W, strain rgp1, active compounds read low 0.968 | locus YDR159W, strain sac3, active compounds read low 0.981 | locus YDR195W, strain ref2 0.981 | locus YDR297W, strain sur2, active compounds read low 0.983 | locus YDR334W, strain swr1, active compounds read low 0.942 | locus YDR335W, strain msn5, active compounds read low 0.978 | locus YDR392W, strain spt3, active compounds read low 0.958 | locus YEL003W, strain gim4, active compounds read low 0.982 | locus YEL037C, strain rad23, active compounds read low 0.939 | locus YEL061C, strain CIN8 (second series), active compounds read low 0.982 | locus YER015W, strain faa2, active compounds read low 1.01 | locus YER016W, strain bim1, active compounds read low 0.982 | locus YER111C, strain swi4, active compounds read low 0.994 | locus YER155C, strain BEM2 (second series), active compounds read low 0.985 | locus YFR010W, strain ubp6, active compounds read low 0.964 | locus YGL167C, strain pmr1, active compounds read low 0.988 | locus YGL173C, strain kem1, active compounds read low 0.975 | locus YGL227W, strain vid30, active compounds read low 0.989 | locus YGL240W, strain doc1, active compounds read low 0.981 | locus YGL253W, strain hxk2, active compounds read low 0.937 | locus YHR013C, strain ard1, active compounds read low 0.951 | locus YHR027C, strain rpn1, active compounds read low 0.978 | locus YHR030C, strain SLT2, active compounds read low 1.02 | locus YHR079C, strain IRE1, active compounds read low 1.02 | locus YHR142W, strain chs7, active compounds read low 0.957 | locus YJL092W, strain hpr5, active compounds read low 0.969 | locus YJL095W, strain BCK1 (second series), active compounds read low 0.983 | locus YJL095W, strain BCK1, active compounds read low 0.992 | locus YJL115W, strain asf1, active compounds read low 0.962 | locus YJL129C, strain trk1, active compounds read low 0.952 | locus YJL154C, strain vps35, active compounds read low 0.984 | locus YJL164C, strain tpk1, active compounds read low 0.974 | locus YJL166W, strain qcr8, active compounds read low 0.987 | locus YJL187C, strain SWE1, active compounds read low 0.984 | locus YJR066W, strain TOR1, active compounds read low 0.969 | locus YKL160W, strain elf1, active compounds read low 0.978 | locus YKR026C, strain gcn3, active compounds read low 0.979 | locus YKR091W, strain srl3, active compounds read low 0.987 | locus YLL001W, strain dnm1, active compounds read low 0.994 | locus YLL026W, active compounds read low 0.986 | locus YLL041C, strain sdh2, active compounds read low 0.979 | locus YLR027C, strain aat2, active compounds read low 0.989 | locus YLR113W, strain HOG1, active compounds read low 0.999 | locus YLR221C, strain rsa3, active compounds read low 0.979 | locus YLR258W, strain gsy2, active compounds read low 0.978 | locus YLR262C, strain YPT6 (second series), active compounds read low 0.977 | locus YLR320W, strain mms22, active compounds read low 0.992 | locus YLR342W, strain FKS1, active compounds read low 0.986 | locus YLR357W, strain rsc2, active compounds read low 0.992 | locus YLR370C, strain arc18, active compounds read low 0.984 | locus YLR384C, strain iki3, active compounds read low 0.994 | locus YML120C, strain ndi1, active compounds read low 0.97 | locus YMR058W, strain fet3, active compounds read low 0.967 | locus YMR125W, strain sto1, active compounds read low 0.995 | locus YMR129W, active compounds read low 0.972 | locus YMR205C, strain PFK2, active compounds read low 0.965 | locus YMR231W, strain pep5, active compounds read low 0.983 | locus YNL071W, strain lat1, active compounds read low 0.979 | locus YNL183C, strain NPR1, active compounds read low 0.973 | locus YNL209W, strain ssb2, active compounds read low 0.983 | locus YNL248C, strain rpa49, active compounds read low 0.941 | locus YNL322C, strain KRE1 (second series), active compounds read low 0.983 | locus YNR049C, strain mso1, active compounds read low 0.976 | locus YOR001W, strain rrp6, active compounds read low 0.959 | locus YOR070C, strain gyp1, active compounds read low 0.99 | locus YOR080W, strain dia2, active compounds read low 0.971 | locus YOR083W, strain WHI5, active compounds read low 0.973 | locus YOR106W, strain vam3, active compounds read low 0.982 | locus YOR231W, strain MKK1, active compounds read low 1.04 | locus YOR265W, strain rbl2, active compounds read low 0.991 | locus YOR270C, strain vph1, active compounds read low 0.954 | locus YOR290C, strain snf2, active compounds read low 0.988 | locus YPL051W, strain arl3, active compounds read low 0.996 | locus YPL078C, strain atp4, active compounds read low 0.94 | locus YPL106C, strain sse1, active compounds read low 0.968 | locus YPL240C, strain hsp82, active compounds read low 0.967 | locus YPL256C, strain CLN2, active compounds read low 1.03
